# Source: PubChem BioAssay (NCI)
# The panel holds about 83,000 compounds, 20% with a hit somewhere; the sample as a whole holds those more often.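 Results are percent growth after 48 hours of single-concentration exposure. 100 means growth as in untreated cells, lower positive values show inhibition; negative values down to -100 show cell death.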 Values without a mark were called inactive. Rule for the calls: active = growth percent below 10; inactive = the rest.
# System: MDA-MB-468 breast
# Assay: NCI-60 one-dose screen, 48 h (100 = growth as untreated, 0 = no growth, -100 = all killed)
# Details: 10 µM unless noted
row,Structure (SMILES),growth
1,CC(C)(C)c1ccc(S(=O)(=O)N[C@H]2CC[C@H]3[C@@H]4CCc5cc(O)c([N+](=O)[O-])cc5[C@H]4CC[C@]23C)cc1,99.9%
2,COc1cc(N=Cc2sc(Nc3nccs3)nc2O)cc(OC)c1OC,84.8%
3,COc1ccc(-c2c(C(=O)NS(C)(=O)=O)n(Cc3cccc(C(F)(F)F)c3)c3ccccc23)cc1,86.6%
4,CCCCCc1ccc(S(=O)(=O)Nc2cccc(-c3csc(NC(=O)CCCCCN4CCN(C)CC4)n3)c2)cc1,79%
5,N#C/C(=C\c1ccc(Br)cc1)c1cc2ccccc2[nH]1,82.8%
6,O=S(=O)(NCCNc1nccc(-c2c(-c3cccc(F)c3)nc3occn23)n1)c1cccc2ccccc12,35.2%
7,N#C/C(=C\c1cccc2c1OCO2)C(=O)Nc1sc2c(c1C#N)CCCC2,100%
8,COc1cc(/C=C\C(C)=N\Nc2ccccc2)ccc1O,49%
9,CC(=O)OCCCCCNc1ccccc1,125%
10,O=C1/C(=C\c2cn(-c3nc(N4CCOCC4)nc(N4CCOCC4)n3)c3ccccc23)c2ccccc2N1c1c(Cl)cccc1Cl,17%
11,COC(=O)[C@]12CC[C@@H](C)[C@H](C)[C@@H]1C1=CC[C@@H]3[C@@]4(C)C(C=O)=C[C@@](C)(COC(C)=O)[C@@H]4C(=O)C[C@@]3(C)[C@]1(C)CC2,33.6%
12,O=C(CNCCN1CCOCC1)N1c2cccc3cccc(c23)N(C(=O)CNCCN2CCOCC2)C1c1cn(-c2ccccc2)nc1-c1cccc([N+](=O)[O-])c1,35.8%
